High-throughput results: PubChem BioAssay, National Center for Advancing Translational Sciences (NCATS)
Only a selection was taken, and hits are over-represented in it overall.
DT40 TDP1 no CPT: qHTS for Inhibitors of human tyrosyl-DNA phosphodiesterase 1 (TDP1): qHTS in cells in absence of CPT | DT40 Tdp1-/- hTDP1 cells, no CPT, ATP luminescence, 48 h | Potency, µM (doses to about 46.2 µM), for the others: top-dose activity change, negative = growth inhibition, actives largely listed as inhibitors | actives 15% (n = 420,000) | AID 686978, 2013; note: potency is the fitted concentration of half-maximal effect; nearly all actives have a fitted effect of over 55% in size
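Chicken DT40 Tdp1-/- cells stably complemented with human TDP1 were seeded at 400 cells/well with DMSO in place of 20 nM camptothecin. After compound pinning, cells grew at least 48 hr at 37 °C; viability read by CellTiter-Glo luminescence.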
HT1080 IDH1KD tx: qHTS for induction of synthetic lethality in tumor cells producing 2HG: qHTS for the HT-1080-IDH1KD cell line | HT-1080 IDH1 knockdown viability, ATP luminescence, 48 h | Potency, µM (top dose mostly 46.1 µM), for inactives: at the top dose activity, negative = toxicity, most hits filed as cytotoxic | actives 2% (n = 360,000) | AID 686971, 2013;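 note: potency is the fitted concentration of half-maximal effect; 0% = DMSO wells and -100% = cell-free medium wells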
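Assay cells: HT-1080 with IDH1 knockdown, 750 per well, RPMI/5% FBS. Exposure: 48 h at 37 °C following 2 h pre-incubation. Read: CellTiter-Glo luminescence; fitted concentration-response, curve class assigned.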
IL-1B inflam inh: qHTS for Inhibitors of Inflammasome Signaling: IL-1-beta AlphaLISA Primary Screen | activity change, % at 57.5 µM | actives 4.7% (n = 360,000) | THP-1 LPS/ATP IL-1B secretion, AlphaLISA, 16 h; active compounds read low; in the data active = activity change below about -50%; inconclusive = mostly about -30% to -49%
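THP-1 cells pretreated 1 hr with compounds (up to 57.5 uM final), then stimulated with LPS (250 ng/mL final) plus ATP (1.25 mM final); secreted IL-1B measured by AlphaLISA after 16 hr, decreased signal indicating inhibition.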
12-LOX inh: Primary qHTS assay for inhibitors of human arachidonate 12S-lipoxygenase (ALOX12): Round 2 | Potency, µM (series often up to 108 µM), for the others: at the highest dose activity change, negative = inhibition, usual class: inhibitors | Polyunsaturated fatty acid lipoxygenase ALOX12 (Homo sapiens), P18054 | purified 12hLO, xylenol orange hydroperoxide absorbance | actives 1.1% (n = 580,000); note: potency is the fitted concentration of half-maximal effect
Target sequence (P18054 whole entry, looked up): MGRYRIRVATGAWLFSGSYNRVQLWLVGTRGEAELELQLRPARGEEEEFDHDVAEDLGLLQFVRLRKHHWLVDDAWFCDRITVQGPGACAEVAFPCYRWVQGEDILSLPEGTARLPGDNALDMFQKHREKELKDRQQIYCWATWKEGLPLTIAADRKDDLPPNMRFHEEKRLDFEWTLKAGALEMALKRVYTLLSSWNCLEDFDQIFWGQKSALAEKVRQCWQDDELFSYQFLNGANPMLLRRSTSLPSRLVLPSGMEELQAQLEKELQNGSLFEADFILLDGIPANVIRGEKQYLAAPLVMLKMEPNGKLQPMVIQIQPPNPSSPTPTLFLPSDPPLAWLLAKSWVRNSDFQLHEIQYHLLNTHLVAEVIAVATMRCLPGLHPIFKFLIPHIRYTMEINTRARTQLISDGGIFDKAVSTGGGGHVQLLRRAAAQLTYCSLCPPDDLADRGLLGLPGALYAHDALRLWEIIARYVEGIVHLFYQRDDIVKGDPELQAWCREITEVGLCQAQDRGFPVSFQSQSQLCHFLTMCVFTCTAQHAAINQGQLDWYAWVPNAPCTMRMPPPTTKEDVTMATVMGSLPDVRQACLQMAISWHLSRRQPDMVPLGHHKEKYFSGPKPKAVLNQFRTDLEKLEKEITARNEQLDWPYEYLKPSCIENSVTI
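Purified human 12hLO at 150 nM in 25 mM Hepes, 0.01% Triton X-100, pH 7.0, preincubated 15 min at room temperature with compound. Reaction started with 40 uM arachidonic acid, 30 min at room temperature. Hydroperoxide measured by Fe-xylenol orange, 573/405 nm absorbance ratio.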
HT1080NT lethal: qHTS for induction of synthetic lethality in tumor cells producing 2HG: qHTS for the HT-1080-NT fibrosarcoma cell line. HT-1080-NT fibrosarcoma viability, CellTiter-Glo ATP luminescence, 48 h. Potency, µM (highest dose often 46.1 µM), for inactives: at the highest dose activity, negative = less viability, most hits filed as cytotoxic. actives 1.6% (n = 360,000);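 note: NT is the 2HG producing partner of a matched IDH1 knockdown line; potency is the fitted concentration of half-maximal effect; 0% = DMSO-treated cells and -100% = media-only wells without cells; nearly all actives have a fitted effect of over 55% in size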
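750 cells/well, RPMI + 5% FBS; 2 h settle, compound pin-transfer, 48 h at 37 degrees C. CellTiter-Glo 10 min RT, luminescence. Normalized to DMSO and media-only wells.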
TDP1 cell CPT: qHTS for Inhibitors of human tyrosyl-DNA phosphodiesterase 1 (TDP1): qHTS in cells in presence of CPT. chicken DT40 Tdp1-/-;hTDP1 cells + 20 nM CPT, ATP luminescence, 48 h. actives 12% (n = 420,000). AID 686979, 2013. Potency, µM (titrated, usually from 46.2 µM), for inactives: at the highest dose activity change, negative = growth inhibition, usual class: inhibitors; note: potency is the fitted concentration of half-maximal effect; nearly all actives have a fitted effect of over 55% in size
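Chicken DT40 Tdp1-/- cells stably complemented with human TDP1 were seeded at 400 cells/well in medium containing 20 nM camptothecin, exposed to pin-transferred compounds, and grown at 37 °C for at least 48 hr. Viability was read as ATP luminescence.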
* hit, by the source's call; i = inactive; ? = inconclusive; / = no result given; [ ] = remark or other dose. Unless noted, calls come from the whole dose curve; as a rule, active = well fitted curve in the direction sought with a large enough effect; inconclusive = small, poorly fitted or top-dose-only effect, or another doubt; inactive = no such curve, though single readings can be large; an effect the other way counts as inactive or inconclusive. Unless noted, % is set by controls: 0 for no effect and ±100 for the full control effect.

SMILES	DT40 TDP1 no CPT	HT1080 IDH1KD tx	IL-1B inflam inh	12-LOX inh	HT1080NT lethal	TDP1 cell CPT
CNC(=S)N1N=C(c2ccc(Br)cc2)CC1c1ccc(OC)cc1 (stereo unspecified)	9.2µM*	-1%	-11	?	7%	?
O=C(CCN1C(=O)C2C3C=CC(C3)C2C1=O)N1CCN(c2ccc([N+](=O)[O-])cc2)CC1 (stereo unspecified)	?	-4%	18	-20%	-2%	?
CCCNc1c(NC(=O)Nc2cccc(OC)c2)c(=O)oc2ccccc12	/	/	/	-23%	/	/
CN(C)c1nc2c(c(=O)[nH]1)CCN(Cc1cc(F)cc(F)c1)CC2	/	/	/	28%	/	/
CCOC(=O)c1c(NC(=O)CN(CC)CC)sc2c1CCN(C(=O)OCC)C2	26µM*	?	?	1%	?	?
CCOc1ccc(S(=O)(=O)Nc2cccc(C(=O)N(C)CC(=O)Nc3ccc(OC)cc3)c2)cc1	-30%	-6%	5	10%	-3%	-26%
O=C(Nc1ccccc1-c1ccccc1)C12CC3CC(CC(C3)C1)C2	15µM*	?	-11	1%	-20%	?
CC(=O)Nc1cc(NCC(=O)NC2(C#N)CCCCC2)ccc1F	/	/	/	-23%	/	/
CC(C)CN1C=C2C(=O)C(C)(OC(=O)CCc3ccccc3)C(=O)C=C2C=C1c1ccc(C#N)cc1 (stereo unspecified)	18µM*	3%	-2	?	-1%	21µM*
COc1ccc(C2=NN(C(=O)c3cccs3)C(c3ccc(OC)cc3)C2)cc1 (stereo unspecified)	18µM*	5%	?	?	5%	?
Cc1c(CCC(=O)NCCCN2CCOCC2)c(=O)oc2c(C)c(O)ccc12	/	/	/	-31%	/	/
CCOC(=O)C1(CCCc2ccccc2)CCN(C(=O)c2cnc(C)cn2)CC1	21µM*	-2%	-14	0%	-4%	26µM*
CN(C)c1ccc(/C=C2\C(=O)Nc3ccccc32)cc1	16µM*	/	/	-7%	/	16µM*
CC(=O)c1cccc(NC(=O)c2ccc3c(Cl)c4c(nc3c2)CCCC4)c1	23µM*	25%	-21	-15%	27%	?
CCn1c(-c2ccc(C(C)(C)C)cc2)n[nH]c1=S	8.2µM*	-25%	-4	16µM*	-11%	15µM*
COc1cccc(-c2nc(CS(=O)CC(=O)O)c(C)o2)c1 (stereo unspecified)	-3%	-5%	17	?	11%	5%
O=C(Cn1ccc2cc(S(=O)(=O)N3CCCCCC3)ccc21)NCc1ccccc1Cl	?	/	/	-9%	/	?
CCOC(=O)C1=C(C)N(c2ccc3c(c2)OCO3)C(=O)NC1c1ccccc1 (stereo unspecified)	/	/	/	-17%	/	/
CC(C)Cc1ccc(S(=O)(=O)Nc2cccnc2)cc1	?	?	55	-10%	?	?
N#CCCn1cc(/C=N/NC(N)=S)c(-c2ccccc2)n1	?	-17%	7	25µM*	-16%	?
CSc1ccc(C(=O)Nc2cc(C)ccc2F)cc1	/	/	/	2%	/	/
CC1CCC2(CC1)NC(=O)N(CC(=O)NCc1cccc(Br)c1)C2=O (stereo unspecified)	/	/	/	-3%	/	/
COc1cc(C2CC(=O)Nc3c2cnn3-c2nc3ccccc3s2)cc(OC)c1O (stereo unspecified)	/	/	/	-13%	/	/
O=C(O)CCC1CCCN(S(=O)(=O)c2cccc(F)c2)C1 (stereo unspecified)	/	/	/	2%	/	/
Cc1ccccc1C(=O)NC(NC(C)C)C(Cl)(Cl)Cl (stereo unspecified)	/	/	/	2%	/	/
SMILES	DT40 TDP1 no CPT	HT1080 IDH1KD tx	IL-1B inflam inh	12-LOX inh	HT1080NT lethal	TDP1 cell CPT
Cc1cccc(N(C(=O)c2snc(C(N)=O)c2N)C(C(=O)NCC2CCCO2)c2ccc(N(C)C)cc2)c1 (stereo unspecified)	?	14%	-16	19%	14%	29µM*
CSc1ccc(CCNc2ncnc3onc(-c4ccc(Cl)cc4)c23)cc1	10µM*	/	/	-13%	/	16µM*
CC1CCc2[nH]c3ccc(C(=O)N(C)CC(=O)Nc4ccc(F)cc4)cc3c2C1 (stereo unspecified)	10µM*	?	i	-10%	-12%	?
CCCCn1c(CN(C)Cc2ccccc2)nc2c1c(=O)n(C)c(=O)n2C	4.1µM*	-13%	-13	-8%	-9%	6.5µM*
N#Cc1ccc(-c2csc(NC(=O)c3cc(-c4cccs4)nc4ccccc34)n2)cc1	?	5%	?	-4%	9%	?
COc1ccc(-c2ocnc2C(=O)Nc2ccc(Cl)cc2)cc1OC	/	/	/	1%	/	/
COc1ccc(N(C(=O)c2snc(C(N)=O)c2N)C(C(=O)NCc2ccc(F)cc2)c2ccc(O)cc2)cc1 (stereo unspecified)	?	?	-88*	-22%	-26%	?
Cc1c(CC(=O)NCCc2ccccc2)c(=O)oc2cc(O)c(Cl)cc12	/	/	/	1%	/	/
O=C(Nc1cccc(NC(=O)C2CC3CCCC(C2)C3=O)n1)C1CC2CCCC(C1)C2=O (stereo unspecified)	18µM*	-5%	-10	190%	-4%	?
CC1=C(C(=O)OCc2ccccc2)C(c2cccnc2)n2ncnc2N1 (stereo unspecified)	15µM*	-2%	19	0%	-6%	18µM*
CCN1CCN(Cc2c(O)ccc3c(C)c(-c4ccccc4)c(=O)oc23)CC1	16µM*	/	/	-5%	/	?
CCOC(=O)C(N)CSC1CC(=O)N(c2ccc(OCC)cc2)C1=O (stereo unspecified)	-5%	3%	19	0%	0%	-12%
CCN(CC)c1ccc(-c2n[nH]c(=S)n2-c2ccccc2C)cc1	18µM*	-8%	43	0%	-18%	21µM*
Cc1ccc(S(=O)(=O)N2CCCCC2C(=O)N(C)c2ccccc2)cc1 (stereo unspecified)	15µM*	0%	24	61%	-12%	16µM*
OCCCNc1cc(-c2ccccc2)nc2cc(-c3ccc(F)cc3)nn12	5.2µM*	?	-91*	20%	?	8.2µM*
O=[N+]([O-])c1ccc(Sc2ccccn2)nc1	12%	-16%	9	203%	5%	-1%
